Source: PubChem BioAssay
An excerpt weighted towards active compounds, which were near 19% of everything screened.
KB-3-1 tox – qHTS assay for MDR1-selective chemotherapeutics: Primary screen using the parental adenocarcinoma cell KB-3-1; 400,000 compounds, 1.4% hits; KB-3-1 viability, CellTiter-Glo ATP luminescence, 72 h; Potency, µM (top dose mostly 46.1 µM), usual class: cytotoxic; further: nearly all actives have a fitted effect of over 60% in size
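Here the drug-naive KB-3-1 line serves as comparator for MDR sub-line selectivity; cells received compound titrations, 72 h at 37 °C, then CellTiter-Glo readout.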
HT1080 IDH1KD tx – qHTS for induction of synthetic lethality in tumor cells producing 2HG: qHTS for the HT-1080-IDH1KD cell line; 360,000 compounds, 2% hits; HT-1080 IDH1 knockdown viability, ATP luminescence, 48 h; Potency, µM (doses to about 46.1 µM), inactives show top-dose activity, negative = toxicity, actives largely listed as cytotoxic;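 further: 0% = DMSO wells and -100% = cell-free medium wells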
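Assay cells: HT-1080 with IDH1 knockdown, 750 per well, RPMI/5% FBS. Exposure: 48 h at 37 °C following 2 h pre-incubation. Read: CellTiter-Glo luminescence; fitted concentration-response, curve class assigned.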
KB-V1 cytotox – qHTS assay for MDR1-selective chemotherapeutics: Primary screen using the drug-selected MDR subline cells KB-V1; KB-V1 MDR cells viability, CellTiter-Glo, 72 h; Potency, µM (doses to about 46.1 µM), most hits filed as cytotoxic; 400,000 compounds, 3.4% hits; AID 1347076, 2019; further: nearly all actives have a fitted effect of over 60% in size
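Readout: CellTiter-Glo luminescence, 10 min after addition. Cells: KB-V1 MDR subline, 72 h at 37 degrees C with compound. Analysis: corrected, normalized data fitted to concentration-effect curves.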
DT40 TDP1 CPT – qHTS for Inhibitors of human tyrosyl-DNA phosphodiesterase 1 (TDP1): qHTS in cells in presence of CPT; chicken DT40 Tdp1-/-;hTDP1 cells + 20 nM CPT, ATP luminescence, 48 h; Potency, µM (highest dose often 46.2 µM), without a hit: at the top dose activity change, negative = growth inhibition, most hits filed as inhibitors; 420,000 compounds, 12% hits; AID 686979, 2013; further: nearly all actives have a fitted effect of over 55% in size
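Chicken DT40 Tdp1-/- cells stably complemented with human TDP1 were seeded at 400 cells/well in medium containing 20 nM camptothecin, exposed to pin-transferred compounds, and grown at 37 °C for at least 48 hr. Viability was read as ATP luminescence.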
TDP1 cell noCPT – qHTS for Inhibitors of human tyrosyl-DNA phosphodiesterase 1 (TDP1): qHTS in cells in absence of CPT. Potency, µM (titrated, usually from 46.2 µM), without a hit: at the highest dose activity change, negative = growth inhibition, actives largely listed as inhibitors. DT40 Tdp1-/- hTDP1 cells, no CPT, ATP luminescence, 48 h. 420,000 compounds, 15% hits; further: nearly all actives have a fitted effect of over 55% in size
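Seeded 400 DT40-hTDP1 cells/well (vehicle DMSO, no 20 nM CPT); pinned compounds; ≥48 hr at 37 °C; CellTiter-Glo luminescence as viability measure.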
HT1080-NT tox – qHTS for induction of synthetic lethality in tumor cells producing 2HG: qHTS for the HT-1080-NT fibrosarcoma cell line | 360,000 compounds, 1.6% hits | Potency, µM (series often up to 46.1 µM), for inactives: at the top dose activity, negative = less viability, actives largely listed as cytotoxic | HT-1080-NT fibrosarcoma viability, CellTiter-Glo ATP luminescence, 48 h;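 further: NT is the 2HG producing partner of a matched IDH1 knockdown line; 0% = DMSO-treated cells and -100% = media-only wells without cells; nearly all actives have a fitted effect of over 55% in size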
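Read-out is CellTiter-Glo luminescence after 10 minutes at room temperature, following 48 hours' compound treatment of HT-1080-NT cells (750 cells/well, RPMI, 5% FBS, 37 degrees C).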
The depositor's hits bear a star; i = inactive; ? = inconclusive; . = not tested or not shown; [ ] = dose if it differs, or a comment. The call rests on the fitted dose curve; in most records, active means well fitted curve in the direction sought with a large enough effect; inconclusive means small, poorly fitted or top-dose-only effect, or another doubt; inactive means no such curve, though single readings can be large; an effect the other way counts as inactive or inconclusive. Unless noted, on the % scale 0 is the no-effect control and ±100 the full control effect; potency means the concentration at half of the fitted maximal effect.

SMILES	KB-3-1 tox	HT1080 IDH1KD tx	KB-V1 cytotox	DT40 TDP1 CPT	TDP1 cell noCPT	HT1080-NT tox
COC(=O)c1cc2sc(Cl)cc2n1Cc1nc(-c2ccccc2F)oc1C	i	.	i	-20%	-12%	.
CCCNC(=O)N1N=C(c2ccc(N)cc2)c2cc3c(cc2[C@H]1C)OCO3	.	.	.	10%	-17%	.
COc1cc(OC)c(/C=N/NC(=O)c2ccc(NC(C)=O)cc2)cc1Br	i	19%	i	12%	-15%	24%
COc1ccc(CN(C)C(=O)C(Cc2ccccc2)NC(=O)c2ccccc2)c(OC)c1 (centres undefined)	i	-1%	i	?	21µM*	-5%
CO[C@@H]1CN(C)C(=O)c2ccc(NC(=O)C3CCCC3)cc2OC[C@@H](C)N(Cc2ccc(F)cc2)C[C@H]1C	?	-21%	23µM*	?	?	-19%
CC(=O)c1cccc(OCC(=O)N(C)CC(=O)NCc2ccco2)c1	i	2%	i	?	-20%	-10%[9.24 µM]
COc1ccc(S(=O)(=O)Nc2cccc(Cl)c2)cc1OC	i	-1%	i	5%	11%	3%
CC(=O)c1cccc(NC(=O)C2C(c3ccccc3)C2(Cl)Cl)c1 (centres undefined)	i	-12%	i	-23%	-22%	-5%
CCS(=O)(=O)N1Cc2ccccc2CC1C(=O)N(C)CC(=O)Nc1cccc(F)c1 (centres undefined)	i	3%	i	-10%	-1%	0%
O=C(N/N=C/c1cc(Br)ccc1O)c1ccncc1	?	?	i	4.6µM*	1.6µM*	?
Brc1ccc2ncnc(Nc3ccc(N4CCOCC4)cc3)c2c1	?	-27%	2.9µM*	12µM*	9.2µM*	-25%
CC(C)C[C@H]1CN(CCCC[C@@H]2CNC(=O)C(=O)N2Cc2ccccc2)C(=O)C(=O)N1Cc1ccccc1	i	19%	i	2%	-8%	17%
CNc1nc(NCc2ccc(C)cc2C)c2sccc2n1	i	?	?	18µM*	6.5µM*	?
Cn1c(N)c(C(=O)CSc2ccc3c(c2)OCCO3)c(=O)n(C)c1=O	i	-1%	i	18µM*	18µM*	-3%
CCOc1ccc(N(CC)C(=O)Cn2cnc3sc(C)c(S(=O)(=O)N4CCN(c5ncccn5)CC4)c3c2=O)cc1	i	.	i	13µM*	9.2µM*	.
O=C(CCCCCn1c(=S)[nH]c2ccc(N3CCOCC3)cc2c1=O)NCCc1ccccc1	i	4%	i	3%	-24%	-3%
CCOc1ccccc1C=NN=Cc1ccccc1O	i	1%	i	-17%	-24%	1%
CCCOc1ccc(Cc2c(Cl)nc(SC)nc2OC)cc1	i	3%	?	9%	-19%	7%
O=C(c1ccc2c(c1)OCCO2)N1CCN(c2ncc(C(F)(F)F)cc2Cl)CC1	i	-10%	i	?	16µM*	-6%
CCCOc1ccc(CCC(=O)N/N=C/c2ccco2)cc1	i	0%	i	-3%	-28%	2%
Cc1cc(C)cc(NC(=O)CSc2nccn2-c2ccccc2)c1	i	.	?	?	23µM*	.
Cc1cccc(Nc2ncnc3onc(-c4cccc(Cl)c4)c23)c1C	i	-7%	?	21µM*	18µM*	-12%
COc1ccccc1CNC(=O)c1ccc(C)c(-n2cnc3cccnc32)c1	i	.	i	?	?	.
Cc1cccc(C)c1NC(=O)NNC(=O)c1cc(C(C)(C)C)nn1Cc1ccccc1	i	-3%	i	-15%	?	-5%
CN(C)CCCNc1oc(-c2ccc(Cl)cc2)nc1S(=O)(=O)c1ccccc1	i	-24%	i	15µM*	16µM*	-22%
SMILES	KB-3-1 tox	HT1080 IDH1KD tx	KB-V1 cytotox	DT40 TDP1 CPT	TDP1 cell noCPT	HT1080-NT tox
CCn1c(N2CCN(C(=S)NCC(C)C)CC2)nc2ccccc21	i	0%	10µM*	?	-22%	0%
CCC(C)n1c(SCC(=O)NCCc2ccc(S(N)(=O)=O)cc2)nc2ccsc2c1=O (centres undefined)	i	9%	i	?	?	6%
CCN(CC(O)CON=C1c2ccccc2-c2ccccc21)S(=O)(=O)c1ccc(Cl)cc1 (centres undefined)	?	-18%	?	21µM*	15µM*	-13%
CCOC(=O)c1c(NC(=O)CSc2nnc(-c3ccco3)o2)sc(C)c1C	i	-8%	i	-29%	-20%	-4%
Cc1cc(C(=O)CSc2nncs2)c(C)n1-c1ccc2c(c1)OCO2	i	-7%	16µM*	21µM*	18µM*	?
O=C(COc1ccc(C(=O)c2ccccc2)cc1)NCc1ccc(F)cc1	?	2.3µM*	?	0.92µM*	1µM*	2.1µM*
COc1ccc(CNC(=O)C(c2cccs2)N(Cc2ccco2)C(=O)Cc2cccs2)cc1 (centres undefined)	?	-25%	?	?	23µM*	-16%
COc1ccc(OC)c(NC(=O)CN(c2ccccc2OC)S(=O)(=O)c2ccc(C)cc2)c1	?	.	i	16µM*	26µM*	.
CC(=O)c1ccc([N+](C)(C)C)cc1	i	.	i	17%	-2%	.
C/C(=N/NC(=O)c1ccccn1)c1ccc(O)cc1	i	-5%	i	-2%	-9%	0%
CCc1ccc(S(=O)(=O)c2nnn(-c3cccc(C)c3)c2N)cc1	i	.	i	21µM*	15µM*	.
COc1ccc(OC)c(Nc2ncnc3sc(-c4ccccc4)cc23)c1	i	3%	i	?	?	9%
